The panel holds about 83,000 compounds, 20% with a hit somewhere; the sample as a whole holds those more often.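 Method: cells in 96-well plates; compound added at one concentration; 48 h incubation; percent growth measured; values under 10 scored active.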 Calls of active or inactive are those of the source.
The molecules below were run on MOLT-4 leukemia (assay: NCI-60 one-dose screen, 48 h (100 = growth as untreated, 0 = no growth, -100 = all killed)). Conditions: 10 µM unless noted.
With COc1ccc2c(c1)OC13Oc4cc(OC)ccc4C=C1CCCCC3=C2 the growth was 80.6% (inactive). C/C(=N/Nc1nc2ccccc2n1C)c1ccccn1 was tested, and the growth was 1.82% (active). For Cc1nc2sc(C(=O)Nc3cccc4ccccc34)c(N)c2cc1C(C)O (stereo unspecified), the growth was 13.3% (inactive). For N#Cc1c(-c2ccc(F)cc2)c(C#N)c2c(C#N)c(N)nn2c1N, the growth was 85.9% (inactive). CCOc1ccc(C2N(c3cc(OC)c(OC)c(OC)c3)C(=O)C2(F)F)cc1 (stereo unspecified) was tested, and the growth was 18.1% (inactive). For CCOc1ccccc1C(=O)/C=C/c1cc2ccccc2[nH]c1=O, the growth was 5.16% (active). For Cc1ccc(C2=N[C@H]3CCC[C@@H]3N(c3ccccc3)C(C(Cl)Cl)=N2)cc1, the growth was 94.3% (inactive). For COc1cc(/C=C/CO)cc(OC)c1O[C@@H]1O[C@H](CO)[C@@H](O)[C@H](O)[C@H]1O, the growth was 94.8% (inactive). For COc1ccc(C(=S)c2cc(OC)c(OC)c(OC)c2)cc1OC(=O)CCl, the growth was 15.3% (inactive). For O=C1CCC23OC(c4ccccc4N12)C(O)C(O)C3O (stereo unspecified), the growth was 98.3% (inactive). With COc1cc(/C=C/C(=O)c2cccs2)ccc1OCc1ccc(Cl)nc1 the growth was 86.6% (inactive). With O=c1c2ccccc2oc2ccc(OCCCCCN3CCCCCC3)cc12 the growth was 46.7% (inactive). With C=C1C(=O)O[C@H]2[C@H]1CC/C(COC(=O)NCC(=O)Nc1ccc(OC)c(C(N)=O)c1O)=C\CC[C@@]1(C)O[C@@H]21 the growth was 41.8% (inactive). In the case of COc1ccc(-c2[nH]c3ccccc3c2C=C(C#N)C#N)cc1, the growth is reported as -14.2% (active). COC(=O)/C=C/c1cc(OC(C)=O)c2c(c1)C(C(=O)OC)C(c1ccc(OC(C)=O)c(OC(C)=O)c1)O2 (stereo unspecified) was tested, and the growth was 15.3% (inactive). For CC1CCN(CCCCCOc2ccc3oc4ccccc4c(=O)c3c2)CC1, the growth was 53.2% (inactive). For CCOC(=O)C1=C(C)n2nc(CC#N)c(C#N)c2NC1c1ccc(Cl)cc1 (stereo unspecified), the growth was 104% (inactive). For Cc1cccc(C)c1NCc1nnc(-c2ccco2)o1, the growth was 88.8% (inactive). COC(=O)/C=C1\SC(=Nc2cccc(Cl)c2)N(CCc2c[nH]c3ccccc23)C1=O was tested, and the growth was -17.6% (active). With COc1ccc(C(C)c2cc(OC)c(OC)c(OC)c2)cc1 (stereo unspecified) the growth was 9.71% (active). In the case of CCO/C=N/S(=O)(=O)c1cc2c(cc1Cl)NC=NS2(=O)=O, the growth is reported as 109% (inactive). With O=C(CN1N=C(c2ccc(F)cc2)CCC1=O)Nc1nccs1 the growth was 97.5% (inactive). Nc1cc(N)nc(SCC(=O)O)n1 was tested, and the growth was 103% (inactive). With CCOC(=O)NCCc1nc2c([nH]1)c(=O)n(C)c(=O)n2C the growth was 115% (inactive). With CC1(c2ccccc2Cl)NC(=O)NC1=O (stereo unspecified) the growth was 94.5% (inactive). In the case of C=C1C(=O)O[C@H]2[C@H]1CC/C(COC(=O)n1ccnc1)=C\CC[C@@]1(C)O[C@@H]21, the growth is reported as 83.4% (inactive). In the case of COc1ccccc1-c1ccc2nc(NC(=O)Nc3cc(C(F)(F)F)cc(C(F)(F)F)c3)sc2c1, the growth is reported as -15.7% (active). In the case of O=C1NC(SCc2ccc(F)cc2)=N/C1=C/c1cccc(OCc2ccc(Cl)cc2)c1, the growth is reported as 51.2% (inactive). In the case of O=C(CCc1nnc2sc(OCc3ccccc3)nn12)c1nc2ccc([N+](=O)[O-])cc2[nH]1, the growth is reported as 95.4% (inactive). Nc1c(C(=O)Nc2ccccn2)sc2nc3c(cc12)CCCC3 was tested, and the growth was 29.8% (inactive). For Cc1nnc(/N=C2\NC(=O)/C(=C/c3ccsc3)S2)s1, the growth was 95% (inactive). For Oc1c(CCl)cc(Cl)cc1Cc1cc(Cl)cc(Cc2cc(Cl)cc(CCl)c2O)c1O, the growth was 21% (inactive). COc1ccc(C2N(c3cc(OC)c(OC)c(OC)c3)C(=O)C2(F)F)cc1F (stereo unspecified) was tested, and the growth was 18.7% (inactive). For COc1cc2c(cc1OC)C(Sc1ccc(Cl)cc1)c1c(nc(N)c(C#N)c1N)O2 (stereo unspecified), the growth was 0.994% (active).

Each molecule was assayed on SR leukemia in the same assay as above. Conditions: 10 µM unless noted.
With COc1ccc2c(c1)OC13Oc4cc(OC)ccc4C=C1CCCCC3=C2 the growth was 99% (inactive). In the case of C/C(=N/Nc1nc2ccccc2n1C)c1ccccn1, the growth is reported as 3.01% (active). For Cc1nc2sc(C(=O)Nc3cccc4ccccc34)c(N)c2cc1C(C)O (stereo unspecified), the growth was 12.3% (inactive). With N#Cc1c(-c2ccc(F)cc2)c(C#N)c2c(C#N)c(N)nn2c1N the growth was 93.7% (inactive). For CCOc1ccc(C2N(c3cc(OC)c(OC)c(OC)c3)C(=O)C2(F)F)cc1 (stereo unspecified), the growth was 16.2% (inactive). CCOc1ccccc1C(=O)/C=C/c1cc2ccccc2[nH]c1=O was tested, and the growth was 4% (active). In the case of Cc1ccc(C2=N[C@H]3CCC[C@@H]3N(c3ccccc3)C(C(Cl)Cl)=N2)cc1, the growth is reported as 95.8% (inactive). For COc1cc(/C=C/CO)cc(OC)c1O[C@@H]1O[C@H](CO)[C@@H](O)[C@H](O)[C@H]1O, the growth was 95.2% (inactive). In the case of COc1ccc(C(=S)c2cc(OC)c(OC)c(OC)c2)cc1OC(=O)CCl, the growth is reported as 11% (inactive). For O=C1CCC23OC(c4ccccc4N12)C(O)C(O)C3O (stereo unspecified), the growth was 112% (inactive). In the case of COc1cc(/C=C/C(=O)c2cccs2)ccc1OCc1ccc(Cl)nc1, the growth is reported as 20.5% (inactive). For O=c1c2ccccc2oc2ccc(OCCCCCN3CCCCCC3)cc12, the growth was 46.9% (inactive). For C=C1C(=O)O[C@H]2[C@H]1CC/C(COC(=O)NCC(=O)Nc1ccc(OC)c(C(N)=O)c1O)=C\CC[C@@]1(C)O[C@@H]21, the growth was 12.6% (inactive). For COc1ccc(-c2[nH]c3ccccc3c2C=C(C#N)C#N)cc1, the growth was -27.8% (active). For COC(=O)/C=C/c1cc(OC(C)=O)c2c(c1)C(C(=O)OC)C(c1ccc(OC(C)=O)c(OC(C)=O)c1)O2 (stereo unspecified), the growth was 8.61% (active). With Nc1cc(N)c(S(=O)(=O)O)cc1N=Nc1cc([N+](=O)[O-])ccc1O the growth was 90.3% (inactive). CC1CCN(CCCCCOc2ccc3oc4ccccc4c(=O)c3c2)CC1 was tested, and the growth was 47.5% (inactive). In the case of CCOC(=O)C1=C(C)n2nc(CC#N)c(C#N)c2NC1c1ccc(Cl)cc1 (stereo unspecified), the growth is reported as 101% (inactive). With Cc1cccc(C)c1NCc1nnc(-c2ccco2)o1 the growth was 85.7% (inactive). In the case of COC(=O)/C=C1\SC(=Nc2cccc(Cl)c2)N(CCc2c[nH]c3ccccc23)C1=O, the growth is reported as -7.91% (active). With COc1ccc(C(C)c2cc(OC)c(OC)c(OC)c2)cc1 (stereo unspecified) the growth was 13.3% (inactive). CCO/C=N/S(=O)(=O)c1cc2c(cc1Cl)NC=NS2(=O)=O was tested, and the growth was 108% (inactive). With COc1ccc([C@H]2[C@@H](F)C(=O)N2c2cc(OC)c(OC)c(OC)c2)cc1F the growth was 13.3% (inactive). In the case of O=C(CN1N=C(c2ccc(F)cc2)CCC1=O)Nc1nccs1, the growth is reported as 92.8% (inactive). In the case of Nc1cc(N)nc(SCC(=O)O)n1, the growth is reported as 92.3% (inactive). CCOC(=O)NCCc1nc2c([nH]1)c(=O)n(C)c(=O)n2C was tested, and the growth was 119% (inactive). For CC1(c2ccccc2Cl)NC(=O)NC1=O (stereo unspecified), the growth was 98.5% (inactive). For C=C1C(=O)O[C@H]2[C@H]1CC/C(COC(=O)n1ccnc1)=C\CC[C@@]1(C)O[C@@H]21, the growth was 77.5% (inactive). With COc1ccccc1-c1ccc2nc(NC(=O)Nc3cc(C(F)(F)F)cc(C(F)(F)F)c3)sc2c1 the growth was -23.8% (active). In the case of O=C1NC(SCc2ccc(F)cc2)=N/C1=C/c1cccc(OCc2ccc(Cl)cc2)c1, the growth is reported as 20.6% (inactive). For O=C(CCc1nnc2sc(OCc3ccccc3)nn12)c1nc2ccc([N+](=O)[O-])cc2[nH]1, the growth was 84.1% (inactive). Nc1c(C(=O)Nc2ccccn2)sc2nc3c(cc12)CCCC3 was tested, and the growth was 9.84% (active). Cc1nnc(/N=C2\NC(=O)/C(=C/c3ccsc3)S2)s1 was tested, and the growth was 103% (inactive). Cc1cc(Nc2nc(SCc3ccc(C(=O)Nc4ccc(F)cc4N)cc3)nn3cccc23)n[nH]1 was tested, and the growth was 13.3% (inactive). With Oc1c(CCl)cc(Cl)cc1Cc1cc(Cl)cc(Cc2cc(Cl)cc(CCl)c2O)c1O the growth was 40.8% (inactive). With COc1ccc(C2N(c3cc(OC)c(OC)c(OC)c3)C(=O)C2(F)F)cc1F (stereo unspecified) the growth was 18.7% (inactive). With COc1cc2c(cc1OC)C(Sc1ccc(Cl)cc1)c1c(nc(N)c(C#N)c1N)O2 (stereo unspecified) the growth was -13.3% (active).
